# ± gives the standard deviation of the averaged measurements. In all, about 33,000 sequences were measured (“E-score (rank enrichment, -0.5 to 0.5)”: median about -0.0075, highest 2% from about 0.23 on). The sample as a whole holds a higher share of the highest values than the screen did.
# System: WT Max(13-93) synthetic (M65Nle)
# Test: PBM 8-mer E-score (E-score (rank enrichment, -0.5 to 0.5)); higher = stronger preferential binding
# Protocol: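 Protein binding microarray (universal PBM chip covering all 10-mers in fixed probe flanks) with chemically synthesized human Max(13-93) bHLH-LZ analogs (not full-length Max) bearing noncanonical residues (hArg, Tha, Aib, Nle at 65) and aromatic Cys staples. Read-out per 8-mer (and its reverse complement): E-score (rank-based enrichment, -0.5 to 0.5) and Z-score of median probe intensity.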
row,Sequence,PBM 8-mer E-score
1,AACCTCGG,-0.285 ± 0.089
2,TAATTATA,0.264 ± 0.11
3,GCGTGCTA,0.197 ± 0.0073
4,AATGTGCC,-0.0182 ± 0.064
5,ACAGGCGA,-0.138 ± 0.092
6,GGGTGTTA,-0.0337 ± 0.14
7,GTCTGGCA,-0.0283 ± 0.1
8,ATTAACAA,0.289 ± 0.057
9,CACCTTTC,0.0495 ± 0.029
10,GCTAAACC,-0.212 ± 0.15
11,CTGTGAAA,0.00343 ± 0.13
12,CCATGTCA,-0.0624 ± 0.05
13,CACATACA,0.00143 ± 0.16
14,GAGCGCTA,-0.0703 ± 0.047
15,CCTTCTTA,0.0525 ± 0.12
16,ACATGTTG,0.239 ± 0.012
17,ACACGCGC,0.259 ± 0.026
18,AAACCACA,0.223 ± 0.0085
19,ACGCACGA,0.143 ± 0.032
20,CTGTGCCC,-0.035 ± 0.08
21,CCTTTTTA,0.171 ± 0.029
22,CCATGCGC,0.153 ± 0.069
23,GGAGTTCA,0.024 ± 0.016
24,TCGGCACA,-0.0668 ± 0.093
25,AAAAATTT,0.14 ± 0.091

row,Sequence,PBM 8-mer E-score
1,TGCATTAA,0.26 ± 0.051
2,GATGTGGA,0.152 ± 0.011
3,CTAAAACA,-0.07401 ± 0.00047
4,TGTGTCAA,0.254 ± 0.011
5,TTTATAAA,0.176 ± 0.057
6,AGAATGCC,-0.0707 ± 0.0056
7,AATGCAAC,0.172 ± 0.014
8,ACCATTCG,-0.0773 ± 0.11
9,GAAGACAA,-0.00129 ± 0.039
10,CAAAACCC,0.138 ± 0.027
11,CATCCAAG,-0.0693 ± 0.012
12,AAATTATC,0.158 ± 0.031
13,GTCTAGGA,-0.0888 ± 0.0088
14,CCGATCCC,-0.173 ± 0.033
15,AACAATAA,0.213 ± 0.15
16,AAAATAGG,0.031 ± 0.16
17,TAGGTAAA,-0.0909 ± 0.038
18,ATAAATTG,0.0667 ± 0.085
19,AGATAATC,-0.146 ± 0.023
20,AACATAGT,0.0321 ± 0.091
21,ATCAACAT,0.24 ± 0.013
22,GATTAATA,0.266 ± 0.022
23,CACACGCG,0.302 ± 0.017
24,CCATGTGA,0.308 ± 0.0086
25,TATATTAA,0.213 ± 0.011

row,Sequence,PBM 8-mer E-score
1,GGTGGCAC,-0.131 ± 0.071
2,CATGTAGA,0.193 ± 0.018
3,AAACATGG,0.2074 ± 0.0013
4,CATTCATA,0.243 ± 0.071
5,GTTTGAAA,0.277 ± 0.019
6,AACCGTTC,-0.064 ± 0.11
7,TACAAATA,0.154 ± 0.042
8,AAGAAGGG,0.213 ± 0.0093
9,AAGCTCCC,-0.171 ± 0.036
10,GGATGACA,-0.00576 ± 0.064
11,CTCGCGGC,-0.138 ± 0.055
12,ACGTGAGT,0.327 ± 0.035
13,CGTTCAGC,-0.266 ± 0.082
14,CGGCAGAC,-0.218 ± 0.039
15,AAGATATC,0.0756 ± 0.073
16,GAAATATA,0.219 ± 0.035
17,AATATGAC,0.201 ± 0.057
18,ACAACCCT,-0.0273 ± 0.068
19,GGGGGTCA,-0.172 ± 0.1
20,CGACTTAG,-0.0474 ± 0.049
21,AAAACCTT,0.0888 ± 0.07
22,ATCACATC,0.065 ± 0.073
23,CAAAATGA,0.287 ± 0.014
24,AACGTGGC,0.218 ± 0.022
25,GCATGGCC,0.0853 ± 0.066

row,Sequence,PBM 8-mer E-score
1,CACGCGGC,0.323 ± 0.0093
2,GGACTGAC,-0.163 ± 0.079
3,GACGTCGC,-0.091 ± 0.13
4,CGATGTGA,-0.114 ± 0.17
5,GACACAAA,0.24 ± 0.048
6,ATATCGGG,0.19 ± 0.03
7,CGAGGCCG,-0.243 ± 0.075
8,GTTTAAAA,0.0508 ± 0.026
9,GTGTTATA,0.215 ± 0.0088
10,AAGGACAA,-0.103 ± 0.0038
11,ACATGCTA,0.174 ± 0.035
12,ATGTGCGC,0.1696 ± 0.00066
13,ATGTGGAC,0.238 ± 0.018
14,GTTAATTA,0.13 ± 0.14
15,CGTGGAAC,-0.0332 ± 0.0099
16,CCATCCAC,0.155 ± 0.16
17,CACGCATG,0.184 ± 0.066
18,ACGTTGTC,0.232 ± 0.011
19,CTAGTGGC,-0.019 ± 0.044
20,ACCTTTTA,0.027 ± 0.18
21,ACAAGCAC,0.0152 ± 0.013
22,AGTAGAAA,0.184 ± 0.098
23,AGGACAAT,0.183 ± 0.045
24,ACATGCAC,0.244 ± 0.065
25,AACCATTA,0.318 ± 0.052

row,Sequence,PBM 8-mer E-score
1,GATTCCCA,-0.0229 ± 0.034
2,ATCATGTG,0.264 ± 0.022
3,CGGACCTA,-0.0947 ± 0.063
4,CCAAGCAC,0.139 ± 0.07
5,CTAATTAG,0.0687 ± 0.053
6,CCGACACA,-0.052 ± 0.075
7,GTAATCAC,-0.0619 ± 0.076
8,GAAGAACA,0.209 ± 0.057
9,GTGTCTGA,0.00783 ± 0.11
10,CATGTCCA,0.124 ± 0.026
11,AGCAAACC,0.102 ± 0.14
12,CTCAAAGC,-0.0195 ± 0.016
13,CACATGCA,0.305 ± 0.031
14,ACGTGAAC,0.0244 ± 0.025
15,AACGGTAT,0.0275 ± 0.051
16,GTGGGGAA,0.205 ± 0.11
17,CATAACTA,0.167 ± 0.0044
18,AATATAGA,0.277 ± 0.044
19,CTATATGC,0.168 ± 0.083
20,CTAACTAC,-0.0993 ± 0.059
21,ACAAGCAA,0.239 ± 0.01
22,CTATAACC,0.0479 ± 0.05
23,CATGCATA,0.242 ± 0.064
24,GCAAACAC,0.156 ± 0.07
25,AAAATCCA,0.26 ± 0.06

row,Sequence,PBM 8-mer E-score
1,GCGGCCTA,-0.209 ± 0.12
2,CAGGGTCA,-0.0768 ± 0.019
3,CGCACAGC,-0.171 ± 0.087
4,AATATGTG,0.273 ± 0.036
5,AGTGTGTA,0.101 ± 0.012
6,ACATACAT,0.26 ± 0.042
7,AACATGTA,0.23 ± 0.087
8,AATAACAG,0.17 ± 0.06
9,ATGTATGC,0.166 ± 0.0091
10,AATCACGT,0.399 ± 0.04
11,CTCAAGAG,-0.266 ± 0.032
12,CGCACTGA,-0.179 ± 0.032
13,AACATACA,0.26 ± 0.062
14,ATGACAAA,0.261 ± 0.11
15,AAACACAG,0.153 ± 0.053
16,CCGCCCGG,-0.265 ± 0.039
17,ATAAAAAT,0.209 ± 0.032
18,ATAACATA,0.266 ± 0.023
19,CTATGATA,-0.00697 ± 0.0076
20,ATACAAAC,0.212 ± 0.016
21,CTTTGTTA,0.195 ± 0.042
22,ACATGAAC,0.0506 ± 0.02
23,AGATCTAG,-0.118 ± 0.06
24,AAATGTGT,0.224 ± 0.085
25,CACACGAC,0.13 ± 0.11

row,Sequence,PBM 8-mer E-score
1,CCGTGGTA,-0.0399 ± 0.0038
2,ACGTGATG,0.281 ± 0.036
3,ATATTACA,0.197 ± 0.017
4,GTATGTAA,0.288 ± 0.0084
5,CTGCCCCC,-0.128 ± 0.089
6,AATACATA,0.211 ± 0.11
7,TAGTAGGA,-0.0355 ± 0.069
8,ATATGGTC,0.164 ± 0.09
9,ACCATTAA,0.284 ± 0.11
10,ATAGAAAA,0.134 ± 0.016
11,CGCACCCA,0.0267 ± 0.1
12,CTGTTTAC,0.0925 ± 0.099
13,CATGCCGC,0.0835 ± 0.051
14,AACGACGA,-0.113 ± 0.23
15,AGCGCCTC,-0.185 ± 0.038
16,CGGTCCAA,-0.19 ± 0.19
17,AGGGCACT,-0.053 ± 0.033
18,AACGAGCG,-0.0104 ± 0.028
19,ACTAATAA,0.182 ± 0.058
20,ACGAAATG,0.158 ± 0.068
21,GCCCCGTA,-0.0782 ± 0.17
22,CATGCTCC,0.18 ± 0.012

# From the supplement of paper PMC12636033
